Consider 30 compounds from PubChem BioAssay (NCI).

The panel holds about 83,000 compounds, 20% with a hit somewhere; the sample as a whole holds those more often.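 Assay: single dose, 48 h. Readout: percent growth (0 = no net growth; negative = cell death). Active: <10.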 Calls of active or inactive are those of the source.

The assay concerns UACC-257 melanoma. Kind of assay: NCI-60 one-dose screen, 48 h (100 = growth as untreated, 0 = no growth, -100 = all killed). To be noted: 10 µM unless noted.
For the compound `CC(=O)c1c(C)[nH]c(-c2nc3ccc(N4CCN(C)CC4)cc3[nH]2)c1-c1ccc(N(C)C)cc1`, the growth was 36.4% (inactive). To `CC(=O)c1c(C)[nH]c(-c2nc3ccc(N4CCN(C)CC4)cc3[nH]2)c1-c1ccc(OCC2CCOCC2)cc1` belongs 30.8% (inactive). Take `CC/C=C\C[C@H]1CC=C2C(=O)C=C[C@@H]2CC=CCCCC(=O)O[C@@H](CCCCC)CC=C2C(=O)C=C[C@@H]2CC=CCCCC(=O)O[C@@H](CCCCC)CC=C2C(=O)C=C[C@@H]2CC=CCCCC(=O)O[C@@H](CCCCC)CC=C2C(=O)C=C[C@@H]2CC=CCCCC(=O)O1`: the growth was 54.4% [7.9 µM] (inactive). Take `O=C1c2cccc3cccc(c23)C(=O)N1CC#Cc1ccc2c3c(cccc13)C(=O)N(CCN1CCNCC1)C2=O`: the growth was 104% (inactive). `COc1ccc(NC(=O)c2ccc3c(c2)nc(-c2cc4ccccc4[nH]c2=O)n3-c2cc(C(C)(C)C)[nH]n2)cc1`: the growth was 97.7% (inactive). Take `CC(=O)NC1=C(C#N)C(c2ccccc2Cl)c2c(ccc3ccccc23)O1` (stereo not given): the growth was 76.7% (inactive). As to `CC(C)(C)c1[nH]nc2c1C(c1cc3ccccc3[nH]c1=O)Nc1cc(C(=O)OCc3ccccc3)ccc1N2` (stereo not given), the growth is 69.7% (inactive). As for `CC1(C)C=CC[C@]2(C)[C@H]3CC[C@@H]4[C@H]5[C@H](C(=O)/C=C/c6cccnc6)CC[C@]5(CO)CC[C@@]4(C)[C@]3(C)CC[C@@H]12`, the growth is -49.7% (active). With `CC1(C)[C@@H](O)CC[C@]2(C)[C@H]3CC[C@@H]4[C@H]5[C@H](C(=O)/C=C/c6ccc(C(F)(F)F)cc6)CC[C@]5(CO)CC[C@@]4(C)[C@]3(C)CC[C@@H]12` the figure was 67.4% (inactive); with `N=C(N)c1ccc(S(N)(=O)=O)cc1`, 93% (inactive). Turning to `C=C(C)[C@@H]1CC[C@]2(C(=O)OC)CC[C@]3(C)[C@H](CC[C@@H]4[C@@](C)(CC/C(N)=N/O)[C@H](C(=C)C)CC[C@]43C)[C@@H]12`, the growth is 103% (inactive).

As to `COc1ccc(-c2nc3c(c(C)nn3-c3ccc(F)cc3)c(=O)[nH]2)cc1`, the growth is 101% (inactive). On to `CC1(C)C(=O)/C(=C\c2ccco2)C[C@]2(C)[C@H]3CC[C@@H]4[C@@H](C(=O)/C=C/c5ccco5)CC[C@@]4(C)[C@]3(C)CC[C@@H]12`, for which the growth was 16.8% (inactive). For the compound `CC1(C)CC[C@]2(C(=O)Nc3ccccn3)CC[C@]3(C)C(=CC[C@@H]4[C@@]5(C)C/C(=C/c6ccncc6)C(=O)C(C)(C)[C@@H]5CC[C@]43C)[C@@H]2C1`, the growth is 48.4% (inactive).

On to `Cc1csc(-c2ccc3c(c2)COC3(CCCN(C)C)c2ccc(F)cc2)c1` (stereo not given), for which the growth is -57.7% (active). Take `Cc1nc([P+](c2ccccc2)(c2ccccc2)c2ccccc2)c(Sc2sc(-c3ccccc3)nc2[P+](c2ccccc2)(c2ccccc2)c2ccccc2)o1`: the growth is 8.5% (active). Turning to `O=C(O[C@@H]1Cc2c(O)cc(O)cc2O[C@@H]1c1cc(O)c(O)c(O)c1)c1cc(O)c2c(c1)OCO2`, the growth was 83% (inactive). Regarding `Fc1ccc2c(c1)c(-c1nc(-c3c[nH]c4ncccc34)cs1)cn2CCCN1CCCCC1`, the growth was 100% (inactive).

Consider `O=P(O)(c1ccccc1)c1ccccc1I`, for which the growth is 76.5% (inactive). To `COc1ccc(/C=C(\C#N)c2cc3ccccc3n2S(C)(=O)=O)cc1` belongs 90.2% (inactive); to `CN1CCN(CCOc2ccc(-c3cnc4c(-c5cccc(F)c5)cnn4c3)cc2)CC1`, 67.1% (inactive); to `Cc1ccc2oc(=O)cc(-c3sc(N4CCCCC4)nc3-c3ccccc3)c2c1`, 105% (inactive). Take `Cc1ccnc2c(OCc3ccccc3)cccc12`: the growth is 115% (inactive). Turning to `N#CC1=C(N)Oc2ccc3ccccc3c2C1c1ccccc1` (stereo not given), the growth was 61.7% (inactive). Regarding `CN(C)CCCCC(C(=O)CBr)(c1ccccc1)c1ccccc1`, the growth is 6.07% (active). For the compound `CC(=O)O[C@H]1CC[C@]2(C)[C@H]3CC=C4[C@@H]5[C@H](C)[C@@H](C)CC[C@]5(C(=O)NCCNCCNCCN)CC[C@@]4(C)[C@]3(C)CC[C@H]2C1(C)C`, the growth was 98% (inactive). As to `Cc1ccc(S(=O)(=O)Nc2ccc(-c3cc(-c4cccc(F)c4)c(C#N)c(N)n3)cc2)cc1`, the growth is 41.9% (inactive). Turning to `O=C1/C(=C\c2ccc(Br)o2)SC(=S)N1CCc1ccc(O)cc1`, the growth was 77.2% (inactive).

With `CN(C)c1ccc(-c2ccc(-c3ccc(C(=N)N)c(F)c3)s2)cc1`, the growth is 111% (inactive). On to `Cc1ccc(S(=O)(=O)Nc2ccc(-c3cc(-c4cccc(F)c4)c(C#N)c(=O)[nH]3)cc2)cc1`, for which the growth was 103% (inactive).
